Measured values published in the supplement of paper PMC6805474.

Legend:
[1] = test system: Schistosoma mansoni schistosomula (LE); assay: XTT viability relative to DMSO control; higher = more viable (less active); settings: 72 h; 10 µM
Experimental: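 XTT/PMS was then added for a further 24 h (72 h total) and A450 was read. % viability = (sample - heat-killed control)/(DMSO control - heat-killed control) x 100, from duplicate wells in two independent experiments.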

[2] = test system: Schistosoma mansoni schistosomula (NMRI); assay: phenotypic severity score (0-4); higher = more antischistosomal effect, active = 2 or more; settings: 10 µM
[3] = test system: Schistosoma mansoni schistosomula (Liberian); assay: drug effect (1 - score/DMSO control score) (fraction); higher = more antischistosomal effect, active = 0.5 or more; extreme values may be limits of the assay; settings: 10 µM
In short: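 Schistosomula of the Liberian strain of Schistosoma mansoni were mechanically transformed from cercariae, pre-incubated for at least 12 h, and placed at 50 per well in flat-bottom 96-well plates with Medium 199 containing 5% FCS. Compounds were tested in duplicate at 10 µM at 37 °C and 5% CO2, alongside wells holding 0.1% DMSO. Parasites were scored visually at 10× after 24, 48 and 72 h on a quarter-point scale running from 3 (normal) to 0 (dead). Drug effect came from the mean test-well score relative to the mean DMSO-well score, with negative values set to zero and plates accepted only when the DMSO wells averaged at least 2.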
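Throughout, for phenotypic severity score (0-4): visual microscopic scoring of shape, motility and density changes versus 0.5% DMSO solvent controls, one point per descriptor, degeneracy or death scored 4, mean of duplicate wells.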

Row | SMILES | XTT viability [1] [%] | phenotypic severity score ([2]; 24 h) | phenotypic severity score ([2]; 48 h) | phenotypic severity score ([2]; 72 h) | drug effect ([3]; 24 h) | drug effect ([3]; 48 h) | drug effect ([3]; 72 h)
1 | OCc1ccc(-c2cncc(Nc3cccc(Cl)c3)c2)cc1 | 99.5 | 0 (inactive) | 0 (inactive) | 0 (inactive) | 0.1 (inactive) | 0.0811 (inactive) | 0.152 (inactive)
2 | c1cc(C2=NCCN2)cc(-c2cc(-c3ccc(C4=NCCN4)cc3)no2)c1 | 115 | 0 (inactive) | 0 (inactive) | 0 (inactive) | 0.1 (inactive) | 0.111 (inactive) | 0.125 (inactive)
3 | CC1CS(=O)(=O)CCN1/N=C/c1ccc([N+](=O)[O-])o1 (stereo not drawn) | 224 | 0 (inactive) | 0 (inactive) | 0 (inactive) | 0.3 (inactive) | 0.278 (inactive) | 0.625 (active)
4 | Cn1ccnc1CNCCS(=O)(=O)c1cccc(Nc2ccc(-c3cccc(F)c3)cn2)c1 | 114 | 0 (inactive) | 0 (inactive) | 0 (inactive) | 0.1 (inactive) | 0.0556 (inactive) | 0.125 (inactive)
5 | Cn1ncc2c(N3CCOCC3)nc(NCCc3c[nH]c4ccccc34)nc21 | 71.8 | 4 (active) | 4 (active) | 4 (active) | 0.45 (inactive) | 0.676 (active) | 0.944 (active)
6 | c1ccc(C[C@@H]2CN(c3nccc(Oc4ccc(-n5ccnc5)cc4)n3)CCN2)cc1 | 94.4 | 0 (inactive) | 0 (inactive) | 0 (inactive) | 0.1 (inactive) | 0.111 (inactive) | 0.188 (inactive)
7 | COc1ccc(C2CC(c3cccs3)=NN2C(=O)c2ccco2)cc1OC (stereo not drawn) | 65.7 | 0 (inactive) | 0 (inactive) | 0 (inactive) | 0.1 (inactive) | 0.135 (inactive) | 0.167 (inactive)
8 | c1coc(CNc2nc(N3CCCCC3)nc3ccccc23)c1 | 99.5 | 3 (active) | 2 (active) | 4 (active) | 1 (active) | 1 (active) | 1 (active)
9 | COc1ccc(-c2nn(C(C)C)c3ncnc(N)c23)cc1OC | 95.2 | 0 (inactive) | 0 (inactive) | 0 (inactive) | 0.05 (inactive) | 0.0556 (inactive) | 0.0556 (inactive)
10 | O=C(NCCc1ccccc1)c1cc(-c2cccnc2)cnc1NCC1CC1 | 85.9 | 0 (inactive) | 2 (active) | 0 (inactive) | 0.2 (inactive) | 0.514 (active) | 0.576 (active)
11 | c1ccc(Oc2ccc(-c3cc(C4CCOCC4)[nH]n3)cc2)cc1 | 98.4 | 0 (inactive) | 0 (inactive) | 0 (inactive) | 0.182 (inactive) | 0.35 (inactive) | 0.127 (inactive)
12 | O=C(Nc1ccc(N2CCNCC2)nc1)c1oc(-c2ccccc2)nc1C(F)(F)F | 69.7 | 0 (inactive) | 0 (inactive) | 0 (inactive) | 0.0811 (inactive) | 0.389 (inactive) | 0.625 (active)
13 | CN1CCN(CCCOc2ncc(Nc3ncc(-c4ccc(C(F)(F)F)c(F)c4)nc3C(N)=O)cn2)CC1 | 5.2 | 3 (active) | 3 (active) | 3 (active) | 1 (active) | 1 (active) | 1 (active)
14 | Cc1cc(C(=O)Nc2ccc(-c3ccccc3)cc2)no1 | 90.7 | 0 (inactive) | 0 (inactive) | 0 (inactive) | 0.1 (inactive) | 0.0811 (inactive) | 0.111 (inactive)
15 | c1ccc2c(c1)CN(CC1CC1)CC1(CCN(Cc3c[nH]c4cnccc34)CC1)O2 | 58 | 0 (inactive) | 0 (inactive) | 0 (inactive) | < 0 (inactive) | 0.1 (inactive) | 0.211 (inactive)
16 | CCOc1ccc2cc(-c3nn(C(C)(C)C)c(N)c3C(N)=O)cnc2c1 | 75.2 | 0 (inactive) | 0 (inactive) | 0 (inactive) | 0.2 (inactive) | 0.243 (inactive) | 0.389 (inactive)
17 | COc1cncc(-c2cncc(N3CCN(c4ccncc4)CC3)n2)c1 | 103 | 1 (inactive) | 0 (inactive) | 0 (inactive) | 0.351 (inactive) | 0.389 (inactive) | 0.688 (active)
18 | COc1ccc(-c2cncc3ccc(C(=O)NCCCn4ccnc4)nc23)cc1 | 121 | 1 (inactive) | 0 (inactive) | 0 (inactive) | < 0 (inactive) | 0.027 (inactive) | 0.0303 (inactive)
19 | CCC(Sc1nc2ccccc2o1)C(=O)Nc1nnc(C)s1 (stereo not drawn) | 82.8 | 0 (inactive) | 0 (inactive) | 0 (inactive) | 0.1 (inactive) | 0.111 (inactive) | 0.312 (inactive)
